The list is not random: actives were taken first. Their share in the collection is about 1.6%.
KCNQ2 block: inhibitors of rat KCNQ2 potassium channel | O88943 | CHO-K1 KCNQ2, FluxOR thallium flux, 20 min; hits give low values | B-score at 10 µM | 310,000 tested, 1.1% active | AID 2156;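 active = fluorescence ratio B-score at most minus 3 library SDs, with starting brightness B-score within 2 library SDs, cut at about -5.5 in these data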
KCNQ2 enhance: potentiators of rat KCNQ2 potassium channel; B-score at 10 µM; AID 2239; O88943; 310,000 tested, 0.54% active; CHO-K1 KCNQ2, FluxOR thallium flux fluorescence; hits give high values;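 active = fluorescence ratio B-score at least 3 SD of library B-scores, with initial fluorescence B-score within 3 of them, cut at about 5.3 in these data; same plate scores as AID 2156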;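 also: B-score of peak minus minimum over baseline fluorescence ratio after K+ and Tl+ stimulus; positive B-score means potentiation of KCNQ2 with more thallium influx and brighter signal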
Kir21 confirm: confirmation of mouse Kir2.1 potassium channel inhibitors; shares compounds with KCNQ2 enhance; Kir2.1-expressing cells, FluxOR thallium flux fluorescence; hits give low values; Tl flux remaining, % of negative control (hits give low values), % at 10 µM; 2,300 tested, 41% active; AID 2032;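 active = Primary-screen hit whose thallium flux fell at least 3 control SD below untreated wells in both duplicates, with normal baseline fluorescence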
HEK293 Tl flux: alters thallium flux in parental HEK293 cells, Kir2.1 counter-screen. FluxOR thallium flux fluorescence; 0% = unstimulated blank wells. AID 2105. 2,300 tested, 19% active. shares compounds with KCNQ2 enhance. FluxOR signal as % of negative control (100 = no effect), % at 10 µM;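 active = dye signal at least 3 control SD above or below untreated wells in both duplicates, raw fluorescence within 3, either direction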;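 also: percent is based on the flux ratio of peak minus minimum fluorescence over baseline F0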
CHO-K1 ctr: alters thallium flux in parental CHO-K1 cells, KCNQ2 counter-screen | shares compounds with KCNQ2 enhance | FluxOR thallium flux fluorescence; zero = vehicle mean+3SD, 100% = vehicle-minus-blank window | activity increase over 3SD of controls, % at 10 µM | 1,200 tested, 43% active | AID 2282;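 active = signal rise of at least 3 SD above the untreated control mean, in both duplicate wells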;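 also: counter screen of KCNQ2 potentiator hits so any rise reflects channel-independent effects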
KCNQ1 sel pot: human KCNQ1 counter-target activity of KCNQ2 potentiators. CHO KCNQ1 stable, FluxOR thallium flux fluorescence; beyond 3SD, as % of vehicle-control signal. 1,200 tested, 28% active. shares compounds with KCNQ2 enhance. activation over 3SD threshold, % at 10 µM;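 active = fluorescence ratio rise of at least 3 SD of vehicle wells above their mean, in both replicate wells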
Target sequence (P51787 whole entry, looked up): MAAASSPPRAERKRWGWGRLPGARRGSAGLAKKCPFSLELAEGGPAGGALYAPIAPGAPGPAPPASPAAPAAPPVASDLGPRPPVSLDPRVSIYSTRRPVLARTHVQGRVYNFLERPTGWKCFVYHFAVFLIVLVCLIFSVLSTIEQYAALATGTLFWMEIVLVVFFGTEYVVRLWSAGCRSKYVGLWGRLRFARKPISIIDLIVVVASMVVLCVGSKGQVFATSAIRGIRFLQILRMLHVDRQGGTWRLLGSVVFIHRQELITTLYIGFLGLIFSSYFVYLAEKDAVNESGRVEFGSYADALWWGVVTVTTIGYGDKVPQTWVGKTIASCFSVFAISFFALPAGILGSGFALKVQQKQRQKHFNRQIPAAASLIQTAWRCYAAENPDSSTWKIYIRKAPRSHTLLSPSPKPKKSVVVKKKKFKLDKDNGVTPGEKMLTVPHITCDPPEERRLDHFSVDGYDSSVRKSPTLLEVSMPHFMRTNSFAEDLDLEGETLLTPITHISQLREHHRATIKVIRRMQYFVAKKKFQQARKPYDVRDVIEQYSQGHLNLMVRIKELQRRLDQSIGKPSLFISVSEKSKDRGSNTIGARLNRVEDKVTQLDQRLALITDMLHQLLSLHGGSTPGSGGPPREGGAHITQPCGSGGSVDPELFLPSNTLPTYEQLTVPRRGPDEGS
KCNQ2 pot conf: rat KCNQ2 channel potentiator confirmation; shares compounds with KCNQ2 enhance; CHO-KCNQ2 cells, FluxOR thallium flux fluorescence; potentiation, less the hit threshold, % at 10 µM; 1,200 tested, 68% active; AID 2287;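 active = fluorescence ratio rising 3 SD or more over the vehicle control mean in both replicates, plus primary screen hit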;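 also: peak minus minimum thallium fluorescence divided by baseline after K/Tl stimulus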
Kir2-1 sel: tests whether KCNQ2 potentiators also affect mouse Kir2.1. 1,200 tested, 2% active. AID 2345. HEK293 Kir2.1, FluxOR thallium flux fluorescence. activity over 3SD threshold, % at 10 µM. shares compounds with KCNQ2 enhance;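 active = fluorescence ratio rise of at least 3 SD above the vehicle-control mean, seen in both replicates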
KCNQ2 W236L pot: potentiates the retigabine-insensitive rat KCNQ2 W236L mutant channel | shares compounds with KCNQ2 enhance | CHO KCNQ2-W236L, automated patch clamp current | current increase over 3SD of negative controls (%), hits give high values, % at 25 µM | 940 tested, 10% active | AID 2558;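 active = current increase at least 3 SD of the untreated controls above them in both duplicate recordings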
Large screens that a line does not name were inactive (follow-up assays come after a bar, where shown).

Nc1ccccc1C(=O)NNc1ncc(C(F)(F)F)cc1Cl	none (no result: KCNQ2 enhance)
Cc1ccc(CS(=O)(=O)c2ncc(Cl)c(C(=O)Nc3ccc(OC(F)F)cc3)n2)cc1	none
CN(C)/C=N/C(=S)Nc1ccc(Cl)cc1Cl	none (no result: KCNQ2 enhance)
CC(C)CC(O)(c1ccccc1)C(CN1CCOCC1)c1ccccc1 (configuration not stated)	none (no result: KCNQ2 enhance)
Cc1ccc(CNCc2ccccc2Cl)cc1	none (no result: KCNQ2 enhance)
COc1ccc2oc(C(=O)N3CCN(c4ncccn4)CC3)c(C)c2c1	none
CN(C(=O)c1cccc(COc2ccc(Cl)cc2Cl)c1)c1ccccc1	none (no result: KCNQ2 enhance) | Kir21 confirm inactive | HEK293 Tl flux inactive
Nc1c2c(nc3ccccc13)N(C1CCCCC1)CC2	none
Cc1cccc(NC(=O)CSCc2c(C)noc2C)c1C	none
CSc1ccc(CN2CCC(CO)(CCOc3ccccc3)CC2)cc1	none | Kir21 confirm 42% | HEK293 Tl flux inactive
CC(C)(C)OC(=O)NCCc1nnc(SCc2cccc(Cl)c2)o1	none (no result: KCNQ2 enhance) | Kir21 confirm 26% | HEK293 Tl flux inactive
CCOC(=O)c1c(-c2ccc(C)cc2)csc1NC(=O)C1CCCO1 (configuration not stated)	none
COc1ccc(CCN2C(=NC(=O)CC(C)C)SC3CS(=O)(=O)CC32)cc1OC (configuration not stated)	none (no result: KCNQ2 enhance)
COc1ccc(/C=N/N=C/c2ccc(OC)c(OC)c2)cc1OC	none
C=CCN(CC=C)C(=S)NC(=O)c1ccc(OC)c(Br)c1	KCNQ2 enhance 7.2 | Kir21 confirm inactive | HEK293 Tl flux 336% | CHO-K1 ctr 1.9 | KCNQ1 sel pot 20 | KCNQ2 pot conf 20 | Kir2-1 sel inactive | KCNQ2 W236L pot inactive
On1c(-c2ccccc2)nc2ccc(Cl)cc21	none (no result: KCNQ2 enhance)
CCCCSCCCNC(=O)Nc1cccc(OC)c1	KCNQ2 enhance 8.63 | Kir21 confirm inactive | HEK293 Tl flux inactive | CHO-K1 ctr inactive | KCNQ1 sel pot inactive | KCNQ2 pot conf 14.8 | Kir2-1 sel inactive | KCNQ2 W236L pot inactive
C/C(=N\NC(=O)c1cc2ccccc2cc1O)c1cccs1	KCNQ2 enhance 7.7 | Kir21 confirm inactive | HEK293 Tl flux inactive | CHO-K1 ctr 102 | KCNQ1 sel pot inactive | KCNQ2 pot conf inactive | Kir2-1 sel inactive
CCOC(=O)c1nnn(CC(=O)N2N=C(c3ccccc3)CC2c2ccccc2)c1C(=O)OCC (configuration not stated)	none
O=C(NC(=S)Nc1nc2c(s1)CCCC2)c1ccccc1	none
Cc1ccc(S(=O)(=O)NCc2cn3c(C)csc3n2)cc1	none
O=c1c2cc3c(=O)n(-c4ccccc4O)c(=O)c3cc2c(=O)n1-c1ccccc1O	none (no result: KCNQ2 enhance)
O=C(CNC(=O)c1ccccc1F)NCCOc1ccccc1Cl	none
CC(NC(=O)C1CCC1)c1ccc(Br)cc1 (configuration not stated)	none
CCN(CC)CCn1c(=N)n(CC(O)COc2cccc(C)c2)c2ccccc21 (configuration not stated)	none (no result: KCNQ2 enhance) | Kir21 confirm 56% | HEK293 Tl flux inactive
C/C(=C\C(=O)OCCCCCCCCC(=O)O)C[C@@H]1OC[C@H](C[C@@H]2O[C@H]2[C@@H](C)[C@H](C)O)[C@@H](O)[C@H]1O	none (no result: KCNQ2 enhance)
Cc1ccc(S(=O)(=O)NCc2ccccc2)cc1C(=O)N1CCCCC1	none
Cc1ccc(S(=O)(=O)N2CCCCC2)cc1C(=O)OC1CCCCC1=O (configuration not stated)	none (no result: KCNQ2 enhance)
CC(=O)c1cccc(NC(=O)C(C)OC(=O)c2cc(=O)[nH]c3ccccc23)c1 (configuration not stated)	none (no result: KCNQ2 enhance)
Cc1cc(C)cc(NC(=O)Cn2c(-c3ccccc3Cl)nc3ccccc32)c1	none
S=C(NCc1ccccc1)Nc1ccc(Cl)cc1	none
Cc1ccccc1C1NC(=O)Cc2ccccc21 (configuration not stated)	none
CCOC(=O)[C@H](O)[C@@H](O)c1cccc([C@H](O)[C@@H](O)C(=O)OCC)c1	none
Cc1ccc(SCCNC(=S)Nc2ccc(C)c(C)c2)cc1	KCNQ2 enhance 10.4 | Kir21 confirm inactive | HEK293 Tl flux 72.5% | CHO-K1 ctr 1.9 | KCNQ1 sel pot 15.9 | KCNQ2 pot conf inactive | Kir2-1 sel inactive | KCNQ2 W236L pot inactive
CCn1c(=O)n(CCOC)c(=O)c2c3c(sc21)CCCC3	none
CC1CN(C(=O)CCC(=O)NCc2ccc(F)cc2)c2ccccc2S1 (configuration not stated)	none (no result: KCNQ2 enhance)
Cc1[nH][nH]c(=O)c1C(c1ccc(-c2cccc(Cl)c2)o1)c1c(C)[nH][nH]c1=O	KCNQ2 block -5.87 | Kir21 confirm inactive | HEK293 Tl flux inactive
CN(C(=O)c1ccc(C#N)cc1)c1nnc(-c2cnccn2)s1	none
CSc1ccc(C(=O)N2CCC(CCC(=O)NCc3ccc(F)cc3)CC2)cc1	none
COc1ccc(-n2ncc3c(=O)n(CC(=O)NC(C)C)cnc32)cc1	none
CCCCn1c(NC(=O)c2ccc(F)cc2)c(C#N)c2nc3ccccc3nc21	KCNQ2 enhance 5.7 | Kir21 confirm inactive | HEK293 Tl flux 66% | CHO-K1 ctr 103 | KCNQ1 sel pot inactive | KCNQ2 pot conf inactive | Kir2-1 sel inactive | KCNQ2 W236L pot inactive
Cc1cc(NCCCn2ccnc2)n2nc(C)c(-c3ccccc3)c2n1	none (no result: KCNQ2 enhance)
CNCCC(Oc1ccc(C(F)(F)F)cc1)c1ccccc1 (configuration not stated)	none (no result: KCNQ2 enhance)
CN1CCN(c2nc(-c3ccccc3)c3cc(Cl)ccc3n2)CC1	none (no result: KCNQ2 enhance) | Kir21 confirm 60.5% | HEK293 Tl flux inactive
c1ccc2c(c1)nc(NCc1ccc3c(c1)OCO3)n2CCN1CCOCC1	none (no result: KCNQ2 enhance)
S=C(NCCc1cccc(Cl)c1)NCc1ccccc1	KCNQ2 enhance 7.5 | CHO-K1 ctr 9.3 | KCNQ1 sel pot 41 | KCNQ2 pot conf 12 | Kir2-1 sel inactive | KCNQ2 W236L pot inactive
O=C(O)c1cc(NN=Nc2ccc(Br)cc2)cc([N+](=O)[O-])c1	KCNQ2 enhance 7.43 | Kir21 confirm inactive | HEK293 Tl flux inactive | CHO-K1 ctr inactive | KCNQ1 sel pot 33.0 | KCNQ2 pot conf 16.3 | Kir2-1 sel inactive | KCNQ2 W236L pot inactive

Source: PubChem BioAssay
